# From PubChem BioAssay
# Sampled rows, rich in hits. Any-hit rate of the full collection: about 2.3%.
# M1 ag parental – counter-screen for M1 agonists: effect in parental CHO-K1 cells | Fluo-8 calcium fluorescence; scaled to maximal ATP response, vehicle zero | activation, % at 3 µM | 0.48% of 360,000 active | AID 602248; in the data active means activation above about 15%;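 further: untransfected CHO-K1 host cells lacking M1 receptor as counterscreen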
# M1 PAM parental – M1 PAM counterscreen hit in parental CHO-K1 cells; activation, % at 3 µM; ATP EC20, Fluo-8 calcium fluorescence; 0% at ATP EC20, 100% at ATP max; 0.02% of 360,000 active;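 active means activation above the run cutoff, the mean activation of all test compounds plus 3 SD, cut at about 40% in these data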;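 further: peak over basal fluorescence ratio in a 140 s read after ATP addition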
# CHO-K1 Ca antag – M1 antagonist counterscreen hit in parental CHO-K1 cells; ATP-induced calcium, Fluo-8 fluorescence; inhibition, % at 3 µM; 0.6% of 360,000 active; AID 602250;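 active means inhibition above a per-plate cutoff, the plate's mean sample inhibition plus 3 SD, cut at about 24% in these data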;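 further: 0% = DMSO plus EC80 ATP and 100% = DMSO alone without ATP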
# M1 PAM – potentiates human M1 receptor response to acetylcholine. P11229. CHO-K1 hM1, Fluo-8 calcium fluorescence, ACh EC20; 0% = ACh EC20, 100% = maximal ACh. activation, % at 3 µM. 0.088% of 360,000 active; in the data active means activation above about 19%, passing the limit was not always enough
# Target sequence (P11229 whole entry, looked up): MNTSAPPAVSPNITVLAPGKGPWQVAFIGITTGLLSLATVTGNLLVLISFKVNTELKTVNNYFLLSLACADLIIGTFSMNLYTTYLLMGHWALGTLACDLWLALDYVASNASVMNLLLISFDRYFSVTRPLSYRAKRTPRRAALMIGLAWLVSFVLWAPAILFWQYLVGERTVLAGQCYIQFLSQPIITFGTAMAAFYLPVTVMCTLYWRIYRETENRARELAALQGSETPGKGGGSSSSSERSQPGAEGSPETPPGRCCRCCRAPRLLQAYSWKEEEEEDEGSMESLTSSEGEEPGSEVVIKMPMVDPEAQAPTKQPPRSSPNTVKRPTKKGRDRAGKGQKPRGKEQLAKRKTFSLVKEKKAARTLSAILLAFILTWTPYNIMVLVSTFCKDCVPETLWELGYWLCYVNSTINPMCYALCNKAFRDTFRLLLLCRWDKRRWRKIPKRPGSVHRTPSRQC
# CHRM1 agonist – activates human CHRM1 receptor; AID 588814; activation, % at 3 µM; 0.33% of 360,000 active; CHO-K1 hM1, Fluo-8 calcium fluorescence, agonist mode; 0% DMSO, 100% acetylcholine EC100;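 active means activation above the run's mean compound activation plus 3 SD, cut at about 16% in these data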;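 further: peak over basal fluorescence ratio within a 140 s kinetic read after compound addition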
# CHRM1 antagonist – blocks human M1 muscarinic receptor. P11229. CHO-K1 hM1, Fluo-8 calcium fluorescence, ACh EC80 antagonist. inhibition, % at 3 µM. 1.3% of 360,000 active;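 active means percent inhibition above its own plate's cutoff, namely the mean of that plate's compound wells plus 3 SD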;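 further: peak over basal fluorescence ratio during 140 s after agonist addition; 0% = ACh EC80 plus DMSO and 100% = DMSO alone without agonist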
# * = called active by the depositor; . = no result given.
SMILES,M1 ag parental,M1 PAM parental,CHO-K1 Ca antag,M1 PAM,CHRM1 agonist,CHRM1 antagonist
O=C(NNC(=S)NC(=O)c1ccc(F)cc1)c1ccncc1,1.4,4.8,-4.0,-4.2,-0.8,1.1
O=C(C[n+]1cccc(Br)c1)c1ccccc1,1.2,9.7,0.3,14.1,-6.7,-9.0
C[C@H](CO)N1C[C@H](C)[C@@H](CN(C)S(=O)(=O)c2cccs2)Oc2ccc(NC(=O)Cn3cnnn3)cc2C1=O,0.5,14.2,-8.9,-22.2,-10.3,26.2*
COc1ccc(-n2nc(C(=O)NCC(=O)Nc3cccc(NC(C)=O)c3)c3ccccc3c2=O)cc1,2.6,1.9,-5.9,0.3,0.2,10.1
CC(C)(C)OC(=O)N1CCCC(C(=O)Nc2cccc(C(=O)NCCCCc3ccccc3)c2)C1 (stereo not given),9.6,-6.1,4.9,-20.1,3.3,26.5*
CCNCCC(=O)N1c2ccccc2Sc2ccc(C(F)(F)F)cc21,-0.2,10.6,-3.8,-29.3,-9.2,100.0*
Cc1ccc([C@@H]2CC(=O)[C@@H]3CN(S(=O)(=O)c4ccc(C)cc4)[C@H](c4ccccc4F)C[C@@H]3N2S(=O)(=O)c2ccc(C)cc2)cc1,0.2,7.4,15.3,13.4,13.1,2.2
CCOC(=O)C1CCN(C(=O)COc2ccc(Cl)cc2C)CC1,1.2,16.2,-10.6,5.0,-3.6,-7.0
O=C(NNC(=S)NC(=O)C12CC3CC(CC(C3)C1)C2)c1ccncc1,46.1*,-4.6,2.1,-22.8,58.2*,15.4
CN1CCN(C(=O)Nc2cccc(-c3ccccc3)c2)CC1,0.3,2.0,-3.6,-15.8,-7.7,31.0*
Cc1cccc(Cc2c(C)nc3nc(SCC(=O)O)nn3c2C)c1,-0.5,-6.2,-8.4,6.5,-0.6,1.2
CCCCn1c(N)c(N(CC(C)C)C(=O)CC2CCCC2)c(=O)[nH]c1=O,0.5,-0.8,-7.7,5.4,-3.3,-10.8
O=C(N/N=C/c1ccc(O)cc1O)c1ccc(CN2C(=O)c3cccc4cccc2c34)cc1,0.1,4.5,10.4,-4.1,16.4*,2.2
NC1=NC2(CCN(Cc3ccccc3)CC2)n2c(nc3ccccc32)N1,-0.6,-8.1,29.3*,-4.5,-6.2,-3.0
CCN(CC)CCOC(=O)C(c1ccccc1)c1ccccc1,0.7,21.9,-5.3,-25.2,-4.9,96.5*
Cc1ccc(-n2c(SCC(N)=O)nnc2-c2ccc(S(=O)(=O)N3CCCCC3)cc2)c(C)c1,1.6,-0.5,15.7,-25.6,-6.3,90.6*
COc1ccc(N2CCN(CC(O)COC(c3ccccc3)c3ccccc3)CC2)cc1 (stereo not given),2.0,10.6,-1.0,-29.6,-11.3,25.2
Cc1nn(S(=O)(=O)c2cccs2)c(C)c1Sc1ccc([N+](=O)[O-])cc1,4.4,7.8,1.1,-18.7,-3.9,27.8*
CC(=O)N1c2ccc(S(=O)(=O)N3CCC(C(=O)N4CCN(c5ccccc5F)CC4)CC3)cc2CC1C (stereo not given),5.8,-22.2,5.2,2.9,0.4,2.5
Cc1cc(=O)n2c3ccccc3n(CC(O)CN3CCN(Cc4ccccc4)CC3)c2c1C#N (stereo not given),3.3,-0.3,4.1,-21.9,-5.6,45.3*
O=S(=O)(Nc1cccnc1)c1ccc(C2CCCCC2)cc1,10.1,9.4,21.9,-18.5,6.4,26.9*
Clc1ccccc1OCc1nnc(-c2ccccc2Br)o1,-0.1,-4.0,9.0,1.4,-3.5,-23.4
CCOC(=O)C1CCN(C(=O)COc2ccc(Cl)cc2Cl)CC1,0.7,-7.9,24.2*,-7.2,-2.1,16.8
CCNc1nnc(CCn2nc(C)c(Br)c2C)s1,-0.2,-8.0,8.3,-0.1,-6.4,7.0
COc1ccccc1-n1nc(C(=O)NCc2ccco2)c2ccccc2c1=O,0.4,3.9,0.6,-14.0,-2.1,14.6*
CCN(CC)S(=O)(=O)c1cc(NC(=O)c2ccc(Br)s2)ccc1C,3.1,-6.3,35.5*,-15.2,-3.4,9.4
CC(CC(=O)N1CCN(c2cccc(Cl)c2)CC1)S(=O)(=O)c1ccc2c(c1)NC(=O)CO2 (stereo not given),2.8,-15.3,0.5,-21.2,3.8,65.6*
CC1CCC2(CC1)NC(=O)N(CC(=O)N1CCN(c3ccccc3)CC1)C2=O (stereo not given),-0.2,-16.7,5.7,-10.2,-1.2,18.8
O=C1C(=O)N(Cc2ccccc2)C(=O)N1CCOc1ccccc1,1.3,2.2,6.8,-0.5,-5.7,2.7
